Here are results for 28 compounds from PubChem BioAssay (NCI).

Compounds without any hit were thinned out: in the full panel of roughly 83,000, 20% have a hit.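 Negative percent growth values reflect cell death: -40 means 40% of the cells present at the start died, and -100 means all died.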 Values without a mark were called inactive. Active and inactive are the calls of the source. How the source made its calls: active means growth percent below 10; inactive means the rest.

What all share (assay): NCI-60 one-dose screen, 48 h (100 = growth as untreated, 0 = no growth, -100 = all killed)
What all share (details): 10 µM unless noted

Experiment [1] concerns SR leukemia.
Experiment [2] relates to RPMI-8226 leukemia.
Experiment [3] deals with OVCAR-8 ovarian.
Experiment [4] deals with OVCAR-5 ovarian.
Experiment [5] has as its system OVCAR-4 ovarian.
Experiment [6] relates to SK-OV-3 ovarian.
Experiment [7] deals with IGROV1 ovarian.
For experiment [8], the system named is HS 578T breast.
Experiment [9] relates to NCI/ADR-RES ovarian.

Take `O=C(/C=C/c1cccc(C(F)(F)F)c1)Nc1cccc(C(F)(F)F)c1`: the growth in experiment [1] is 68.6%; in [2], 24.4%; in experiment [3], 33%; in [4], 95.4%; in experiment [5], 47.7%; in experiment [6] it was 79.3%. Further, the growth is 53% in experiment [7], 93% in experiment [8] and 46.4% in experiment [9].
In the case of `O=C(NCCNc1cc(-c2cn(-c3ccccc3)nc2-c2cccc(O)c2)ccn1)Nc1cc(C(F)(F)F)cc(C(F)(F)F)c1`, the growth in experiment [1] is 81.3%; in experiment [2], 94.7%; in [3], 98.5%; in experiment [4] it was 97.3%; in experiment [5] it was 91.6%; in experiment [6] it was 104%. Moreover, the growth in experiment [7] was 82.2%; in [8], 93.9%; in experiment [9] it was 91.9%.
On to `CC(C)C(/C=C/c1[nH]ncc1-c1cc(Cl)ccc1O)N1CCOCC1` (configuration not stated), for which the growth is 87.9% in experiment [1]; 94.5% in experiment [2]; 91.9% in experiment [3]; 99.4% in experiment [4]; 94.3% in experiment [5]; 92.8% in experiment [6]. Moreover, the growth in [7] is 88.6%; in experiment [8], 83.8%; in [9], 88.1%.
With `CC[C@]12C=CCN3CC[C@]4(C(=C(C(=O)OC)C1)Nc1cc5c(cc14)[C@@H]1[C@H](O5)[C@@H](O)[C@@]4(CC)CC(C(=O)OC)=C5Nc6cc(O)ccc6[C@@]56CCN1C46)C32` (some centres not stated), the growth was 5.68% (active) in [1]; -10.2% (active) in [2]; 19.4% in experiment [3]; 20.7% in experiment [4]; 15.4% in [5]; 24.1% in experiment [6]. Moreover, the growth in [7] is -2.81% (active); in experiment [8], -7% (active); in [9], 2.99% (active).
`O=C1Nc2cc(Cl)ccc2/C1=C\c1ccc(OCc2ccccc2)cc1`: the growth in [1] was 105%; in experiment [2] it was 107%; in experiment [3], 100%; in [4], 101%; in experiment [5], 96.3%; in [6], 103%. Moreover, the figures for the growth in experiment [7], in [8] and in experiment [9] were 91.6%, 96.7% and 104%, respectively.
Consider `Cc1ccc(C(=O)CSc2nnc(-c3ccc(-c4ccc(Cl)cc4)nc3C)o2)cc1`, for which the growth is 96.5% in experiment [1]; 96.7% in [2]; 107% in experiment [3]; 102% in experiment [4]; 101% in experiment [5]; 98.1% in experiment [6]. Further, the growth in [7] was 91.6%; in [8], 102%; in experiment [9] it was 100%.
Consider `NS(=O)(=O)c1ccc(Nc2nc(N/N=C/C=C/c3ccccc3)nc(Nc3ccccc3)n2)cc1`, for which the growth was 14.9% in experiment [1]; 28.5% in experiment [2]; 50% in experiment [3]; 99.2% in experiment [4]; 49.6% in experiment [5]; 78.3% in experiment [6]. Moreover, the growth in [7] is 36.8%; in [8], 39.7%; in experiment [9] it was 91.1%.
On to `COc1ccc(/C(=N\N=C(N)N)c2ccc(Cl)cc2)cc1OC`, for which the growth in experiment [1] was 42.7%; in experiment [2], 70.4%; in [3], 87.2%; in experiment [4], 78.2%; in experiment [5] it was 88.4%; in [6], 78.5%. The growth in experiment [7] is 51.5%; in experiment [8], 67.5%; in experiment [9] it was 99.3%.
Turning to `Cc1cc(=O)[nH]c(O)c1C#N`, the growth in experiment [1] was 99.3%; in [2], -72% (active); in experiment [3], 102%; in [4], 97.2%; in [5] it was 98.3%; in experiment [6] it was 106%. For the same compound, the growth in experiment [7] is 103%; in experiment [8], 116%; in [9], 106%.
As for `CCn1c2ccc(/C=N/N(C)S(=O)(=O)CCN(C)C)cc2c2cc(/C=N/N(C)S(=O)(=O)CCN(C)C)ccc21`, the growth was 2.12% (active) in experiment [1]; 65.2% in [2]; 48.9% in experiment [3]; 82.6% in experiment [4]; 69.2% in [5]; 106% in experiment [6]. The growth was 2.68% (active) in experiment [7], 76.8% in [8] and 54.7% in experiment [9].
For the compound `O=C(CCCCCCN1CC(=O)N2[C@@H](c3cccs3)c3[nH]c4ccccc4c3C[C@H]2C1=O)NO`, the growth in experiment [1] is 35.6%; in [2] it was 55%; in experiment [3], 61.7%; in experiment [4] it was 70.4%; in [5] it was 95.6%; in experiment [6], 101%. Also, the growth is 94.3% in experiment [7], 81.1% in [8] and 90.4% in experiment [9].
For the compound `NC(=O)n1c(=O)n(-c2cccc(C(F)(F)F)c2)c(=O)c2cc(-c3ccc(F)cc3F)ccc21`, the growth in experiment [1] is 4.71% (active); in [2], -30.6% (active); in experiment [3] it was 8.4% (active); in [4], 43.7%; in experiment [5], 28.4%; in experiment [6], -12.9% (active). Besides, the growth was 14.8% in [7], -6.46% (active) in experiment [8] and 2.36% (active) in experiment [9].
As to `Cc1cc2nc3c4cc(C#N)ccc4n(CCN(C)C)c3nc2cc1C`, the growth in [1] is 0.51% (active); in [2], -17.7% (active); in experiment [3], -33.2% (active); in experiment [4], 6.4% (active); in experiment [5] it was 0.732% (active); in [6] it was -4.4% (active). The growth in experiment [7] was -1.99% (active); in [8] it was -15% (active); in [9], 5.29% (active).
As to `CCS(=O)(=O)Nc1ccc(C(=O)CC2(O)C(=O)Nc3ccccc32)cc1` (configuration not stated), the growth was 99.2% in [1]; 101% in experiment [2]; 101% in experiment [3]; 102% in [4]; 108% in experiment [5]; 105% in [6]. The growth in [7] is 90%; in experiment [8], 104%; in experiment [9], 96.7%.
`CCN(CC)c1ccc(/C=N/NC(=O)c2ccc(NS(C)(=O)=O)cc2)c(O)c1`: the growth in experiment [1] is 10.6%; in [2], 15.8%; in experiment [3], 12%; in [4], 46%; in [5], 31.3%; in experiment [6], 34.2%. The values for the growth in experiment [7], in experiment [8] and in experiment [9] were 20.3%, 55.7% and 36.9%, respectively.
Turning to `CN1CCN(Cc2ccc(NC(=O)c3cncc(C#Cc4cnc5ccc(OCC6COC6)nn45)c3)cc2C(F)(F)F)CC1`, the growth is -22.7% (active) in experiment [1]; -24.4% (active) in experiment [2]; -54.5% (active) in experiment [3]; -75.1% (active) in experiment [4]; -69.9% (active) in experiment [5]; -22.6% (active) in experiment [6]. Further, the growth in experiment [7] is -39% (active); in [8] it was -37.3% (active); in [9], -34.4% (active).
For `FC(F)(F)c1cc(Br)cc(-c2cc(-c3ccc4c(c3)OCCO4)[nH]n2)c1`, the growth in [1] is 20.8%; in experiment [2] it was 22.5%; in experiment [3], 19.7%; in [4], 48.8%; in experiment [5] it was 75.6%; in experiment [6] it was 52.5%. In addition, the values for the growth in experiment [7], in experiment [8] and in experiment [9] were 20.8%, 41.4% and 9.71% (active), respectively.
Turning to `CN1CCN(CCCCCC(=O)Nc2nc(-c3cccc(NS(=O)(=O)c4cccc5c(N(C)C)cccc45)c3)cs2)CC1`, the growth in [1] is -4.68% (active); in experiment [2], 34.9%; in [3], 87.8%; in experiment [4] it was 91.6%; in experiment [5], 89.6%; in experiment [6] it was 105%. For the same compound, the results for the growth in experiment [7], in [8] and in experiment [9] were 87.8%, 73.1% and 94.1%, respectively.
Consider `C1=CC(c2nn3c(-c4ccccc4)nnc3s2)=Cc2ccccc2O1`, for which the growth in experiment [1] is 11.9%; in experiment [2], 35.6%; in experiment [3] it was 65.5%; in experiment [4], 87.6%; in [5], 73.7%; in experiment [6] it was 106%. In addition, the growth in [7] is 64.3%; in experiment [8], 61.1%; in [9] it was 85.2%.
In the case of `O=C(O)c1ccc(-n2c(=O)n(-c3cccc(C(F)(F)F)c3)c(=O)c3cc(-c4ccc(F)cc4F)ccc32)cc1`, the growth is 8.91% (active) in [1]; -7.92% (active) in experiment [2]; 13.9% in experiment [3]; 24.8% in experiment [4]; 31.2% in experiment [5]; 2.5% (active) in experiment [6]. The figures for the growth in [7], in [8] and in experiment [9] were 17.8%, -4.81% (active) and 3.12% (active), respectively.
As for `COC(=O)CCCNCCCn1ccc2cc(NCc3cccc(-c4ccccc4)c3C)ccc21`, the growth in experiment [1] is -14.7% (active); in [2] it was 28.3%; in experiment [3] it was 85.2%; in experiment [4] it was 85.4%; in [5] it was 67.6%; in [6], 92.8%. Besides, the results for the growth in experiment [7], in [8] and in experiment [9] were 67.1%, 81.8% and 79.4%, respectively.
With `Brc1cccc(-c2cc(-c3ccc4c(c3)OC=CO4)[nH]n2)c1`, the growth in [1] was 27.6%; in [2], 22.5%; in experiment [3] it was 42.3%; in experiment [4] it was 71.5%; in experiment [5], 82.1%; in experiment [6], 67.9%. Also, the growth is 41.3% in [7], 58.8% in [8] and 15.3% in [9].
Regarding `CN1CCN(c2ccc(C(=O)/C=C/c3cc(F)cc(C(F)(F)F)c3)cc2)CC1`, the growth in [1] is 17.5%; in experiment [2] it was 11.2%; in experiment [3], 65.2%; in experiment [4] it was 115%; in experiment [5], 71.8%; in [6] it was 109%. In addition, the growth is 77.9% in experiment [7], 100% in [8] and 59% in [9].
Regarding `O=c1c2ccccc2cc2n1CCN=C2c1ccccc1`, the growth was 93.6% in [1]; 99.2% in [2]; 101% in experiment [3]; 108% in experiment [4]; 97.7% in experiment [5]; 103% in experiment [6]. Besides, the growth in experiment [7] is 116%; in experiment [8], 92.6%; in [9], 99.7%.
As to `O=c1c2cc(-c3ccc(F)cc3F)ccc2n(Nc2ccccc2)c(=O)n1-c1cccc(C(F)(F)F)c1`, the growth is 9.45% (active) in experiment [1]; -6.8% (active) in experiment [2]; 13.3% in experiment [3]; 79.3% in [4]; 30.7% in experiment [5]; 8.64% (active) in experiment [6]. Further, the growth was 17.4% in experiment [7], -3.07% (active) in experiment [8] and 3.74% (active) in experiment [9].
`Fc1cc(F)cc(NNC(=S)c2ccccc2)c1`: the growth in experiment [1] was 23.2%; in experiment [2], 15.6%; in experiment [3] it was 41%; in experiment [4] it was 91.8%; in experiment [5], 49.1%; in experiment [6] it was 28.1%. Besides, the results for the growth in [7], in [8] and in experiment [9] were 57.2%, 61.3% and 55.2%, respectively.
Take `O=[N+]([O-])c1ccc(NC(=S)NNC(=S)Nc2ccc(F)cc2)cc1`: the growth in experiment [1] was 91%; in experiment [2], 85.6%; in [3] it was 91.7%; in [4], 89.9%; in experiment [5] it was 95.7%; in [6], 116%. Besides, the growth in experiment [7] is 83.5%; in experiment [8], 102%; in experiment [9], 84.2%.
In the case of `COC(=O)CNC(=O)c1cccc(-c2cc(=O)c3c(OC)c(OC)c(OC)cc3o2)c1`, the growth in experiment [1] is 85%; in [2], 94.8%; in experiment [3] it was 98%; in experiment [4] it was 98.1%; in [5] it was 102%; in experiment [6], 118%. The growth was 99.1% in [7], 99.7% in experiment [8] and 99.5% in experiment [9].
